For assay [1], the target named is Aldehyde dehydrogenase, mitochondrial (Homo sapiens) (UniProt P05091). Description: qHTS for Inhibitors of the Aldehyde Dehydrogenase Family (ALDH2) Primary screen (AID 2061308). Also: nearly all actives have a fitted effect of over 55% in size. Conditions: ALDH2 enzyme inhibition qHTS, 1536-well; series mostly up to 56 µM.
For assay [2], the target named is Retinaldehyde dehydrogenase 3 (Homo sapiens) (UniProt P47895). Description: qHTS for Inhibitors of the Aldehyde Dehydrogenase Family (ALDH1A3) Primary screen (AID 2061315). Conditions: ALDH inhibition qHTS; series mostly up to 56 µM.

We go through 32 molecules from PubChem BioAssay (NCATS).

Records with an inconclusive call do not appear. Where a call stands in place of a potency, no number is given. Calls of active or inactive are those of the source. Calls follow the shape of the dose curve; as a rule, active = well fitted curve in the direction sought with a large enough effect; inconclusive = small, poorly fitted or top-dose-only effect, or another doubt; inactive = no such curve, though single readings can be large; an effect the other way counts as inactive or inconclusive.

For the molecule `CCCCCN1CCC(C(=O)Nc2ccc([S+](=O)([O-])Nc3nccs3)cc2)CC1`, the Potency entry in assay [1] and in assay [2] was “inactive” each time.

On to `Cc1cccc(C)c1-n1c(SCC(=O)Nc2ccc(C(=O)O)cc2)nnc1-c1ccc([S+](=O)([O-])N2CCCC2)cc1`, for which the Potency result in assay [1] and in assay [2] was “inactive” in each case.

As for `COC(=O)C12C(=O)C(C)=C(O)C1(C)C(C)=CC1C3(CO)CCC(O)C(C)(C)C3CCC12C` (centres undefined), the Potency entry in assay [1] and in assay [2] was “inactive” in each case.

For `CCC(=O)NC(c1cccs1)c1cc(Br)c2cccnc2c1O` (centres undefined), the Potency result in assay [1] and in assay [2] was “inactive” in each case.

In the case of `Cc1cc(C)nc(NC(=S)N2CCN(c3ccccc3C#N)CC2)c1`, the Potency result in assay [1] and in assay [2] was “inactive” each time.

As to `COc1ccc(-c2nnc3n2N=C(c2cc(OC)ccc2OC)CS3)c(OC)c1`, the Potency result in assay [1] and in assay [2] was “inactive” throughout.

`CN1CCN(c2ccc(Nc3nc(-c4ccncc4)nc4ccccc34)cc2F)CC1`: the Potency result in assay [1] and in assay [2] was “inactive” each time.

`COc1ccc2cc3cc(C(=O)Nc4ccc(F)cc4)sc3nc2c1`: the Potency entry in assay [1] and in assay [2] was “inactive” throughout.

For `C=C1C(=O)OC2/C=C(\C)CC/C=C(\C(=O)O)CC/C=C(\C)CCC12` (centres undefined), the Potency entry in assay [1] and in assay [2] was “inactive” each time.

As for `Cc1ccc(/C=C/C(=O)Nc2cccc([S+](=O)([O-])Nc3ccccc3F)c2)cc1`, the Potency entry in assay [1] and in assay [2] was “inactive” throughout.

As to `CCN(CC)CCCC(C)n1c(-c2ccccc2)nc2c(NCCOC)nc(C)nc21` (centres undefined), the Potency entry in assay [1] and in assay [2] was “inactive” throughout.

For the molecule `COc1ccc(C(=O)O)cc1COc1ccc(NC(C)=O)cc1`, the Potency result in assay [1] and in assay [2] was “inactive” throughout.

As to `CC1CC(=O)NN=C1c1ccc(NCC(C)(C)NCC(O)COc2cc(Cl)ccc2C#N)cc1` (centres undefined), the Potency result in assay [1] and in assay [2] was “inactive” each time.

`COc1cccc(CN2C(=O)c3ccccc3NC2c2ccc(OC)c(COc3c(C)cc(NC(C)=O)cc3C)c2)c1` (centres undefined): the Potency entry in assay [1] and in assay [2] was “inactive” throughout.

Regarding `C=C1C(=O)O[C@@H]2C[C@H](C)[C@@H]3CC(=O)[C@H](O)[C@@]3(C)C[C@H]12`, the Potency entry in assay [1] and in assay [2] was “inactive” in each case.

Regarding `COc1cccc(NS(=O)(=O)c2ccc(C)cc2)c1C(=O)Nc1nc(-c2ccccc2)cs1`, the Potency result in assay [1] and in assay [2] was “inactive” in each case.

On to `N#CN1CCC(NC(=O)c2ccc(F)cc2)CC1`, for which the Potency result in assay [1] and in assay [2] was “inactive” throughout.

Turning to `C=C1C(=O)OC2C1CCC1(C)C(O)CCC(=C)C21` (centres undefined), the Potency result in assay [1] and in assay [2] was “inactive” throughout.

Consider `CCN1CCCC1Cn1c(-c2ccccc2)nc2c(NCc3ccccc3)nc(C)nc21` (centres undefined), for which the Potency result in assay [1] and in assay [2] was “inactive” each time.

In the case of `CC1CCC2C(C)(C)C(O)CCC2(C)C12Cc1c(O)cc3c(c1O2)CN(C(CCCN=C(N)N)C(=O)O)C3=O` (centres undefined), the Potency result in assay [1] and in assay [2] was “inactive” in each case.

`Cc1nnc(-c2cnn(C)c2N)n1Cc1cncn1C`: the Potency entry in assay [1] and in assay [2] was “inactive” throughout.

With `COc1ccc2nc(-c3ccccc3OC)sc2c1`, the Potency result in assay [1] and in assay [2] was “inactive” in each case.

With `COc1cccc(C2=Nn3c(nnc3-c3cccc(OC)c3OC)SC2)c1`, the Potency entry in assay [1] and in assay [2] was “inactive” in each case.

For the molecule `O=C(Cc1ccc(Cl)c(Cl)c1)Nc1ccc([S+](=O)([O-])Nc2ncn[nH]2)cc1`, the Potency result in assay [1] and in assay [2] was “inactive” throughout.

Consider `CC1(C)C=Cc2c(ccc3c2N=C2C(C)(C)[C@@H]4C[C@]56CCCN5C(=O)[C@@]4(C[C@]23O)NC6=O)O1`, for which the Potency result in assay [1] and in assay [2] was “inactive” throughout.

`CC(=O)Nc1sc2c(c1-c1ccccc1F)CCNC2`: the Potency entry in assay [1] and in assay [2] was “inactive” each time.

Consider `Cn1nnnc1Sc1ncnc2scc(-c3cccc(C(F)(F)F)c3)c12`, for which the Potency result in assay [1] and in assay [2] was “inactive” each time.

As for `Cc1ccc(S(=O)(=O)Nc2cnccc2C(=O)Nc2nc(-c3ccc(Cl)cc3)cs2)cc1`, the Potency entry in assay [1] and in assay [2] was “inactive” throughout.

In the case of `Cc1ccc2c(c1)/C(=C\c1cc(Cl)c(O)c(Cl)c1)C(=O)N2`, the Potency entry in assay [1] and in assay [2] was “inactive” throughout.

Turning to `COc1ccc(CCC(=O)c2c(O)cc(O)cc2O[C@@H]2O[C@H](CO)[C@@H](O)[C@H](O)[C@H]2O)cc1`, the Potency entry in assay [1] and in assay [2] was “inactive” throughout.

In the case of `CCCn1c(C)nc2c(NCCN3CCCC3)nc(C)nc21`, the Potency result in assay [1] and in assay [2] was “inactive” throughout.

For the molecule `CCOc1ccc(CCNC(=O)c2cc3sccc3n2Cc2ccccc2)cc1OCC`, the Potency result in assay [1] and in assay [2] was “inactive” each time.
